The source made the active and inactive calls.
tested on: Sonic hedgehog protein (Shh); assay: Sonic hedgehog microarray binding compounds – biochemical, small-molecule microarray, 635/667 nm fluorescence, primary screen (AID 1151); conditions: 635 nm fluorescence, higher = more signal;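 further: Shh protein binding to compounds spotted on small-molecule microarray slides; score combines spot fluorescence intensity with signal-to-noise across triplicate slides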

| SMILES | composite z-score |
| --- | --- |
| CO[C@H]1COC(=O)[C@H](CCSC)NC(=O)CC=C[C@@H](C)[C@H](OC)COC(=O)[C@@H](OCc2ccccc2)C=C[C@@H]1C | 1.9 |
| COc1ccc(OC[C@H]2CN3[C@@H](CC[C@@H](C)[C@@H]3c3ccc(Br)cc3)C(=O)O2)cc1 | 0.583 |
| COc1ccc(O[C@H]2C=C[C@@H](c3ccccc3)O[C@@H]2CO)cc1 | 0.507 |

tested on: not listed separately; assay: optical density shifts of acrAB sulA E. coli – strain DRC41, OD650, 48 h, E. coli filamentation inducer project, primary screen (AID 1152); conditions: higher = more signal, called active from +8 up or from −8 down;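 further: E. coli MC1000 strain DRC41 lacking acrAB efflux pump and sulA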

| SMILES | z-score |
| --- | --- |
| CC(=O)OC[C@H]1O[C@@H](ON=C(C)C)[C@H](OC(C)=O)[C@@H](OC(C)=O)[C@@H]1OC(C)=O | -1.83 (inactive) |
| CC(C)=CCCC(C)=CCON=C1[C@H]2CCn3c(=O)n(-c4ccccc4)c(=O)n3[C@H]2[C@H](O)[C@@H]2O[C@H]12 | -0.484 (inactive) |
| COC(=O)CC=C[C@@H](C)[C@@H](C=NOC[C@@H](C)[C@H](OCc1ccccc1)C(C)C)OC | 0.14 (inactive) |
| CCOC(=O)CCN1C(=O)[C@H]2[C@H]3[C@H](O)[C@H](O)CC(=NO[C@@H]4O[C@H](CO)[C@@H](O)[C@H](O)[C@H]4O)[C@@H]3CC[C@H]2C1=O | 0.998 (inactive) |
| COC(=O)[C@H](C)NC(=O)CCC1CC(OC(=O)NCc2ccc3c(c2)OCO3)CC2(CCCC(COC(=O)NCCc3ccc(Cl)cc3)O2)O1 (some centres undefined) | -0.51 (inactive) |
| CC(CCN1CCCc2nc(C)c(C)cc21)=NOC[C@@H](O)COCc1ccco1 | 0.768 (inactive) |
| CC(CCN1CCCCc2nc(C)c(C)cc21)=NO[C@@H](C)c1cc(-c2c(C)cc(C)cc2C)no1 | 0.393 (inactive) |
| C[C@H]1CC[C@@H](C(=O)O)N[C@@H]1c1ccc(C#Cc2ccccc2)cc1 | -0.553 (inactive) |
| COc1ccc(O[C@H]2C=C[C@@H](c3ccccc3)O[C@@H]2COC(=O)NCc2cccc3ccccc23)cc1 | -0.286 (inactive) |
| CC(C)CON=C1C[C@@H](O)[C@@H](O)[C@@H]2[C@@H]3C(=O)N(C(C)(C)C)C(=O)[C@@H]3CC[C@@H]12 | -1.53 (inactive) |
| CC(C)CON=C1[C@H]2CCn3c(=O)n(C)c(=O)n3[C@H]2[C@H](O)[C@@H]2O[C@H]12 | -0.0031 (inactive) |
| CCOC(=O)CCN1C(=O)[C@H]2[C@H]3[C@H](O)[C@H](O)CC(=O)[C@@H]3CC[C@H]2C1=O | -0.851 (inactive) |
| CC1(C)O[C@H]2OC([C@H](O)CON3C(=O)c4ccccc4C3=O)[C@H](O)[C@H]2O1 (some centres undefined) | 0.336 (inactive) |
| COc1cccc([C@H](O)Cn2cc(-c3ccc(CON=C(C)C)cc3)nn2)c1 | 0.697 (inactive) |
| COCC#Cc1ccc([C@@H]2N[C@H](C(=O)O)CC[C@H]2C)cc1 | -0.0799 (inactive) |
| O=C1C[C@H](c2ccccc2)[C@H](c2ccc(Br)cc2)O1 | -1.16 (inactive) |
| CCCNC(=O)OC[C@H]1O[C@H](CCON=C[C@@H](NS(=O)(=O)c2ccc(C)cc2)[C@H](C)C=CCC(=O)OC)C=C[C@@H]1Oc1ccc(OC)cc1 | 0.0368 (inactive) |
| CCOC(=O)[C@H](Cc1ccccc1)NC(=O)CCC1CC(OC(=O)NCCc2ccc(F)cc2)CC2(CCCC(COC(=O)NCCOc3ccccc3)O2)O1 (some centres undefined) | -0.558 (inactive) |

| SMILES | z-score |
| --- | --- |
| C=CC[C@@H]1C=C[C@H](Oc2ccc(C)cc2)[C@@H](COC(=O)NCc2cccc3ccccc23)O1 | -0.575 (inactive) |
| O=C1C2=CC[C@H]3C(=O)N(C[C@@H]4CCCO4)C(=O)[C@H]3[C@H]2[C@H](O)[C@@H]2O[C@H]12 | 0.194 (inactive) |
| CSCC[C@@H]1NC(=O)CC=C[C@@H](C)COC(=O)[C@H](C)COC1=O | 0.832 (inactive) |
| COC(=O)[C@H](Cc1ccccc1)NC(=O)[C@@H](C)CO | -0.388 (inactive) |
| O=C1[C@H]2[C@H]3[C@H](O)[C@H](O)CC(=NOCc4ccccc4)[C@@H]3CC[C@H]2C(=O)N1c1cccc(Oc2ccccc2)c1 | 1.16 (inactive) |
| CC(C)C(=O)N[C@H]1CCCN1C(=O)C=Cc1ccccc1 | -1.05 (inactive) |
| CCN1C(=O)[C@H]2[C@H]3[C@H](O)[C@H](O)CC(=NOCC(C)C)[C@H]3CC[C@H]2C1=O | 0.552 (inactive) |
| C#CCCCON=C1[C@H]2CCn3c(=O)n(Cc4cc5c(cc4Cl)OCO5)c(=O)n3[C@H]2[C@H](O)[C@@H]2O[C@H]12 | -0.248 (inactive) |
| COC(=O)[C@H](C)NC(=O)CCC1CC(OC(=O)NCc2cccc3ccccc23)CC2(CCCC(COC(=O)NCCOc3ccccc3)O2)O1 (some centres undefined) | -0.677 (inactive) |
| CO[C@H]1COC(=O)CC=C[C@@H](C)COC(=O)[C@H]2CCCN2C(=O)CC=C[C@H]1C | 0.694 (inactive) |
| O=C1C[C@@H](O)[C@@H](O)[C@@H]2[C@@H]3C(=O)N(C4CCCCC4)C(=O)[C@@H]3CC[C@@H]12 | -0.348 (inactive) |
| CN1CCc2nc(-c3ccccc3)c(-c3ccccc3)cc2C1 | 0.67 (inactive) |
| CC(CCC(=O)OC[C@H]1O[C@H](C#Cc2ccccc2)C=C[C@@H]1Oc1ccc(C)cc1)=NOC(C)CN1CCCCc2nc(C)c(C)cc21 (some centres undefined) | -0.131 (inactive) |
| CO[C@@H]1C=CCC(=O)N[C@@H](C)C(=O)OC[C@@H](OC)[C@H](C)C=CCC(=O)OC[C@H]1C | 0.0083 (inactive) |
| CO[C@@H]1[C@H](O)CO[C@H]1C=Cc1ccccc1 | -0.0624 (inactive) |
| CO[C@H]1COC(=O)[C@H](CCSC)NC(=O)CC=C[C@@H](C)[C@H](OC)COC(=O)[C@@H](OCc2ccccc2)C=C[C@@H]1C | 0.319 (inactive) |
| COc1ccc(OC[C@H]2CN3[C@@H](CC[C@@H](C)[C@@H]3c3ccc(Br)cc3)C(=O)O2)cc1 | -0.228 (inactive) |
| COc1ccc(O[C@H]2C=C[C@@H](c3ccccc3)O[C@@H]2CO)cc1 | 0.0426 (inactive) |

Source: PubChem BioAssay
